Measured values from PubChem BioAssay AID720554 (ICCB-Longwood Screening Facility, Harvard Medical School, 2013).
Among all 12,000 compounds or so, about 45 (0.4%) were called active. Rule as the data show it: active = inhibition mostly above about 83% (no sharp cut-off); inactive = mostly below about 52%. Shown is part of a subset that was picked to be rich in actives.

Key:
[1] = BmaI1 acyl-homoserine lactone synthase inhibition – biochemical, fluorescence intensity, with counterscreen (AID 720554); conditions: BmaI1 enzyme assay, measured here: counterscreen fluorescence % control, concentration not given here
[2] = test system: acyl-homoserine lactone synthase BmaI1 (Burkholderia mallei ATCC 23344); assay: as above; conditions: BmaI1 enzyme assay, stronger effect = higher value, concentration not given here

SMILES | inhibition [1] [%] | inhibition [2]
Oc1c(C(Nc2ccccn2)c2cccnc2)ccc2cccnc12 (configuration not stated) | -15 | 14% (inactive)
Oc1ccc(/C=N/NC(=S)Nc2ccc(Cl)cc2Cl)c(O)c1O | 15.5 | 84% (active)
O=C(O)c1ccc(NNC(=S)NCC2CCCO2)cc1 (configuration not stated) | -33 | -78.5% (inactive)
O=C(COc1ccccc1C(=O)NCc1ccccc1)Nc1cccc2nsnc12 | 0 | 12% (inactive)
Cc1ccccc1N1C(=O)C=CC1=O | 4 | 82% (active)
CCn1c(CCC(=O)Nc2ccc(N3CCOCC3)cc2)nc2cc(S(=O)(=O)N(C)C)ccc21 | -2.5 | 21% (inactive)
CN(C)Cc1ccccc1C#N | 1 | -3.5% (inactive)
Cc1sc2c(c1C)C1=NS(=O)(=O)CCN1C=N2 | 10 | 88.5% (active)
O=C1NC(C(=O)O)Cc2ccccc21 (configuration not stated) | 9 | 15% (inactive)
NC(=O)c1ccc(-c2ccccc2)o1 | 40 | 20% (inactive)
O=C(CCSc1ccc(Cl)cc1)Nc1ccccc1 | 17.5 | 15% (inactive)
O=C1CCC(C(=O)NC2CCCCCC2)=NN1 | 11 | 18.5% (inactive)
N/C(Cc1nc2ccccc2[nH]1)=N\O | 2 | 24% (inactive)
Nc1ccc(S(=O)(=O)c2ccc(N)cc2)cc1 | 6 | -2.5% (inactive)
CCN(C(=O)CSc1nnc(-c2ccccc2)c(-c2ccccc2)n1)C1CCS(=O)(=O)C1 (configuration not stated) | -2.5 | 6% (inactive)
Oc1cc2c(cc1C(c1ccc(C(F)(F)F)cc1)N1CCN(c3ccccc3)CC1)OCO2 (configuration not stated) | 5 | 5.5% (inactive)
